PubChem BioAssay AID1822 (The Scripps Research Institute Molecular Screening Center, 2009)
In all, about 290,000 compounds went through this assay and about 3,500 (1.2%) were called active. The sample holds actives, similar compounds and a random draw of the others, so the mix is not that of the screen.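 How the source made its calls: active means inhibition above the campaign mean inhibition over all tested compounds plus 3 SD (cut at about 28% in these data); inactive means the rest.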

test system: M18 aspartyl aminopeptidase (Plasmodium falciparum 3D7); assay: PfM18AAP inhibitors, malaria aminopeptidase, primary screen, biochemical, QFRET, recombinant enzyme (AID 1822); details: H-Glu-NHMec fluorogenic cleavage, at 7.35 µM, stronger effect = higher value;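 further: 0% = plate median of test compound wells and 100% = 2 mM ZnCl2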

inhibition, active:
Cc1ccc(-c2noc(CC(c3ccccc3)c3ccccc3)n2)cc1 34.4%
CC(C)C1N=C2c3ccccc3N=C(SCC(=O)c3ccc(O)c(O)c3)N2C1=O (configuration not stated) 55.1%
OCCN1CCN(C(=S)c2ccc(-c3ccccc3)cc2)CC1 50%
CC(C)c1ccc(NC(=S)NNc2ccc(Cl)c(C(=O)O)c2)cc1 39.9%
NC(=S)N/N=C/c1coc2cc(Cl)ccc2c1=O 50.2%
Cc1csc(NC(=O)NC2(C(F)(F)F)Oc3ccccc3O2)n1 70.8%

inhibition, inactive:
COc1ccc(CNC(=O)C2CCN(C(=O)c3ccco3)CC2)cc1 2.47%
Cc1nc2ccc(S(=O)(=O)NCC(=O)NCCN3CCCCC3C)cc2s1 (configuration not stated) -0.01%
Cc1ccc(S(=O)(=O)N2CCCC(C(=O)N3CCN(C)CC3)C2)cc1 (configuration not stated) -0.92%
O=C(NNC(=O)C1CCCC1)c1ccc(F)cc1 3.26%
O=C(CN1CCOCC1)Nc1cc(Cl)ccc1Cl 1.38%
CCOc1ccc(-n2c(O)c(/C=N/c3ccnn3Cc3ccncc3)c3ccccc3c2=O)cc1 5.65%
CCOc1ccccc1/C=N/Nc1nc2ccccc2o1 2.76%
CCOc1cc(/C=N/NC(=O)CN2CCCCC2)ccc1O -2.78%
O=C(/C=C/Nc1ccccc1OC(F)(F)F)C(F)(F)F -3.52%
CC(C)N1CCC(N2CCN(Cc3cccnc3)CC2CCO)CC1 (configuration not stated) 4.35%
CC(C)NC(=O)C(=O)N/N=C/c1ccco1 -9.66%
CC(=O)N1c2ccc(S(=O)(=O)N3CCC(C(=O)NC4CCCCC4C)CC3)cc2CC1C (configuration not stated) 17.8%
CC(C)=CCN1CCN(CCCc2ccccc2)CC1CCO (configuration not stated) -4.62%
Cc1ccc(OCC(=O)Nc2nnc(-c3ccco3)s2)cc1 -1.67%
Cn1cc[n+](C)c1COc1ccc(C=O)cc1 -14%
CN1CCN(S(=O)(=O)c2ccc(NC(=S)NC(=O)C3CC3)cc2)CC1 3.06%
S=c1[nH]nc(COc2ccccc2)n1-c1ccccc1 19.1%
Cc1cc(/C=C2\SC(=O)N(C)C2=O)c(C)n1-c1cccc(C(=O)O)c1 7.23%
COc1ccc(C(=O)O/N=C(\N)c2ccccn2)cc1[N+](=O)[O-] -11.1%
CCN(c1cccc(C)c1)S(=O)(=O)c1ccc(-c2coc(C)n2)cc1 -0.79%
CCC(=O)NC(Nc1cc(C)ccn1)(C(F)(F)F)C(F)(F)F -6.4%
